# Test results as given in PubChem BioAssay (Tox21).
# Values joined by “and” are separate entries in the source; they are usually repeats but may differ in a detail not shown here. Equal entries are not always repeated. Inconclusive results are not listed. Entries that show only a call come without a potency. Active and inactive are the calls of the source. Unless noted, calls follow the shape of the dose curve; as a rule, active = well fitted curve in the direction sought with a large enough effect in the repeat runs; inconclusive = weak or mixed curves; inactive = no such curve, though single readings can be large; an effect the other way counts as inactive or inconclusive.
# Test: qHTS assay to identify small molecule phospholipidosis (PLD) inducers (AID 1259344; active = well fitted curve in the direction sought with a large enough effect; an effect the other way counts as inactive or inconclusive)
# Details: HepG2 phospholipidosis, LipidTOX Red imaging, 24 h; series mostly up to 38.3 µM
# Summary of the method: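 Phospholipidosis is scored by imaging LipidTOX-stained pits in HepG2 cells exposed to compound for 24 h at 37 C; pit counts and integrated intensities per well and per cell serve as outputs.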
row,SMILES,outcome
1,COP(=S)(OC)Oc1ccc(S(=O)(=O)N(C)C)cc1,inactive
2,C[C@]12CC[C@H]3[C@@H](CCC4=CC(=O)CC[C@@H]43)[C@@H]1CC[C@@H]2O,inactive
3,NN=C(N)N,inactive
4,Oc1ccc(Cl)cc1Cc1ccccc1,inactive
5,CCC1(c2ccc(N)cc2)CCC(=O)NC1=O (stereo unspecified),inactive
6,NC(=O)CN1CCCC1=O,inactive
7,O=C(O)c1nn(Cc2ccc(Cl)cc2Cl)c2ccccc12,inactive
8,N#Cc1nn(-c2c(Cl)cc(C(F)(F)F)cc2Cl)c(N)c1S(=O)C(F)(F)F (stereo unspecified),inactive
9,O=C1Nc2ccc(Cl)cc2C(c2ccccc2)=NC1O (stereo unspecified),inactive

# Test: qHTS assay to identify small molecule HDAC inhibitors (AID 1259364); also: nearly all actives have a fitted effect of over 45% in size; also: potency is read from the fitted curve at half-maximal effect
# Details: HCT-116 HDAC-Glo I/II luminescence, 2 h; series mostly up to 92.4 µM
# Summary of the method: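 Wild-type HCT-116 cells were plated overnight, exposed to compounds for 2 h at 37 °C, then given HDAC-Glo class I/II luminogenic reagent for 30 min at room temperature before luminescence was read.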
row,SMILES,Potency
1,N#CCCCCC#N,inactive
2,COP(=S)(OC)Oc1ccc(S(=O)(=O)N(C)C)cc1,inactive
3,N#Cc1c(Cl)c(Cl)c(Cl)c(C#N)c1Cl,inactive
4,C[C@]12CC[C@H]3[C@@H](CCC4=CC(=O)CC[C@@H]43)[C@@H]1CC[C@@H]2O,inactive
5,COc1ccc(CO)cc1,inactive
6,CCC(=O)Nc1ccc(Cl)c(Cl)c1,inactive
7,NN=C(N)N,inactive
8,OC(c1ccc(Cl)cc1)(c1cncnc1)c1ccccc1Cl (stereo unspecified),inactive
9,Cl,inactive
10,CC(C)(c1ccccc1)c1ccc(O)c(C(C)(C)c2ccccc2)c1,inactive
11,CC(C)(c1ccccc1)c1ccc(O)cc1,inactive
12,COP(=O)(NC(C)=O)SC (stereo unspecified),inactive
13,COC(=O)Nc1nc2ccccc2[nH]1,24.3 µM (active) and 27.3 µM (active)
14,CC(O)CN(CC(C)O)CC(C)O (stereo unspecified),inactive
15,CCCCSP(=O)(SCCCC)SCCCC,inactive
16,O=P(OCCCl)(OCCCl)OCCCl,inactive
17,CCOS(=O)(=O)OCC,inactive
18,CC(C)(O)C#N,inactive
19,CS(=O)(=O)NC(=O)c1cc(Oc2ccc(C(F)(F)F)cc2Cl)ccc1[N+](=O)[O-],inactive

row,SMILES,Potency
1,Nc1ccc([N+](=O)[O-])cc1N,inactive
2,Oc1ccc(Cl)cc1Cc1ccccc1,inactive
3,CCC1(c2ccc(N)cc2)CCC(=O)NC1=O (stereo unspecified),inactive
4,NC(=O)CN1CCCC1=O,inactive
5,COc1ccc(C=O)cc1OC,inactive
6,O=C(O)c1nn(Cc2ccc(Cl)cc2Cl)c2ccccc12,inactive
7,Brc1ccc(Br)cc1,inactive
8,[CH3][Sn]([Cl])([Cl])[Cl],inactive
9,N#Cc1nn(-c2c(Cl)cc(C(F)(F)F)cc2Cl)c(N)c1S(=O)C(F)(F)F (stereo unspecified),inactive
10,O=S(=O)(O)C(F)(F)C(F)(F)C(F)(F)C(F)(F)C(F)(F)C(F)(F)C(F)(F)C(F)(F)F,inactive
11,CCCCOCC1CO1 (stereo unspecified),inactive
12,ClCC(Cl)CCl,inactive
13,O=C1Nc2ccc(Cl)cc2C(c2ccccc2)=NC1O (stereo unspecified),inactive
14,ClC(Cl)(Cl)Br,inactive
15,CC1=C(C(=O)Nc2ccccc2)SCCO1,24.7 µM (active) and 27.3 µM (active)
16,Clc1ccccc1-c1nnc(-c2ccccc2Cl)nn1,9.6 µM (active) and 4.31 µM (active)
17,CC1CC(=O)O1 (stereo unspecified),inactive
18,CCOP(=O)(OCC)OCC,inactive
